Among all 220,000 compounds or so, about 800 (0.36%) were called active.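 Rule for the calls: active = inhibition above about 50% (limit read from the data); inactive = the rest.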 The entries come from a sample that favours actives as a whole.
What follows are compounds tested on calpain II (m-calpain), Sus scrofa (assay: inhibitors of pig calpain II, primary screen, biochemical, fluorogenic peptide substrate, 1536-well (AID 1236)). Details: purified calpain II, 30 min, at 16 µM, stronger effect = higher value.

| Compound | inhibition |
| --- | --- |
| O=C(CN(c1cccc(Cl)c1)S(=O)(=O)c1ccccc1)NN=C1CCCC1 | -9.25% (inactive) |
| CCNC(=S)N1CCN(C(=O)c2ccco2)CC1 | -6.94% (inactive) |
| Cn1c(N)c(C(=O)COC(=O)c2cnc(Cl)c(Cl)c2)c(=O)n(C)c1=O | 69% (active) |
| Cc1nc(NC2=NC(C(=O)Nc3ccc(Cl)cc3)CC(=O)N2)nc2ccccc12 (centres undefined) | 6.9% (inactive) |
| O=C(Cn1nnc(-c2ccccc2)n1)NCc1ccccc1 | 8.33% (inactive) |
| COc1ccc(-c2nnc3ccc(SCc4ccccc4)nn23)cc1 | -6.26% (inactive) |
| COc1ccc(C(=O)Nc2cccnc2)cc1C(=O)Nc1cccnc1 | 17.3% (inactive) |
| COc1ccc(O[C@H]2C=C[C@@H](c3ccccc3)O[C@@H]2CO/N=C/C[C@@H]2C=C[C@H](OC(C)=O)[C@@H](COC(C)=O)O2)cc1 | 27% (inactive) |
| O=c1cc(CSc2ccc(Cl)cc2)nc(N2CCOCC2)[nH]1 | -33.8% (inactive) |
| CC1=NN(c2ccccc2)C(=O)C1C(=O)c1ccc([N+](=O)[O-])cc1 (centres undefined) | 2.01% (inactive) |
| O=C(OCC#CCSc1nnc(-c2ccncc2)o1)c1sc2ccccc2c1Cl | 20.6% (inactive) |
| CN(C(=O)CCn1c(=S)oc2ccccc21)C1CCCCC1 | 6.83% (inactive) |
| CCOc1c(Cl)cc(/C=N/O)cc1OC | -1.32% (inactive) |
| O=C(Nc1ccccc1C(F)(F)F)N1CCCC1c1cccnc1 (centres undefined) | 3.9% (inactive) |
| COc1ccccc1NC(=O)c1c(Br)cnn1C | -19.7% (inactive) |
| Cc1cc(C)cc(C(=O)N(CCc2ccccc2)C2=CC3CCC(C2)N3C)c1 (centres undefined) | -21.9% (inactive) |
| Cc1ccc2[nH]cc(CCNC(=O)c3ccc([N+](=O)[O-])cc3)c2c1 | 9.36% (inactive) |
| CC(C)(C)c1ccc(CCC2OCC(CN3CCOCC3)O2)cc1 (centres undefined) | -40.5% (inactive) |
| O=C(CN1C2=NCCN2c2ccccc21)c1cccs1 | -7.58% (inactive) |
| COc1ccc(S(=O)(=O)N(CC(=O)N/N=C/c2ccccc2C(=O)O)c2ccccc2OC)cc1 | -1.16% (inactive) |
| COc1ccc(OC(C)C(=O)Nc2cccnc2)cc1 (centres undefined) | -45% (inactive) |
| CCc1ccc(OCC(=O)OCC(=O)c2c(N)n(C)c(=O)n(C)c2=O)cc1 | 4.26% (inactive) |

| Compound | inhibition |
| --- | --- |
| Cc1cc(C(=O)OCC(=O)c2c(N)n(C)c(=O)n(C)c2=O)c(C)o1 | 32.4% (inactive) |
| CCC/C=C(\CCC)C(NC(=O)Cc1ccccc1)c1ccc(C(=O)OC)cc1 (centres undefined) | 3.04% (inactive) |
| CC(C)Cc1nnc(NC(=O)CCC(=O)Nc2ccc3cn[nH]c3c2)s1 | -10.5% (inactive) |
| O=C(c1ccc(Cl)c([N+](=O)[O-])c1)N1CCN(c2ccccc2)CC1 | 14% (inactive) |
| CCC(C(=O)OCC(=O)Nc1c(Cl)cc(Cl)cc1Cl)c1ccccc1 (centres undefined) | 11.9% (inactive) |
| Cn1c(N)c(C(=O)COC(=O)C23CC4CC(CC(C4)C2)C3)c(=O)n(C)c1=O | 79.2% (active) |
| CC(C)CNC(=S)NC(=O)c1ccc(Cl)cc1 | 11.4% (inactive) |
| O=C(Nc1ccc2c(c1)CCC2)c1cccc(S(=O)(=O)Nc2ccccc2Cl)c1 | 55.1% (active) |
| COC(=O)CCCC1=CC2=CC(=O)C(C)(OC(=O)c3cccs3)C(=O)C2=CN1c1cccc(C#N)c1 (centres undefined) | -53.3% (inactive) |
| CC(C)Oc1ccc(Cc2n[nH]c(=S)n2Cc2ccccc2)cc1Cl | 15.2% (inactive) |
| COc1ccc(C(=O)O/N=C(\N)Cc2ccc(Cl)cc2Cl)cc1OC | 11.8% (inactive) |
| COc1cc(NC(=O)c2ccccc2NS(=O)(=O)c2ccc(Cl)s2)cc(OC)c1 | -32.1% (inactive) |
| Oc1c(Br)cc(/C=N/NC(=S)NCC2CCCO2)cc1Br (centres undefined) | -20.7% (inactive) |
| O=C1CCN(C(=O)Nc2ccccc2)N1 | 9.94% (inactive) |
| COc1cc(C(=O)NCc2ccc3c(c2)cc(C)n3C)cc(OC)c1OC | 65% (active) |
| Oc1c(Cl)cc(Cl)c(Cl)c1Cc1c(O)c(Cl)cc(Cl)c1Cl | 109% (active) |
| CCc1cc(-c2n[nH]c(=S)n2CC(C)C)cs1 | 44.2% (inactive) |
| O=C(COc1ccc(S(=O)(=O)N2CCCCC2)cc1)NCc1ccccn1 | -4.04% (inactive) |
| O=C(Nc1cccnc1)c1cc2cc(Br)ccc2oc1=O | 52.9% (active) |
| C/C(=N\NC(=O)CNc1cccc2ccccc12)c1ccc(Br)s1 | 17.6% (inactive) |
| CC1(C)CCSC(/C=C/c2ccccc2)=N1 | -19.7% (inactive) |
| Cc1nc(-c2ccc(Cl)cc2)sc1C(=O)CBr | 27.7% (inactive) |

Reference: PubChem BioAssay AID1236 (Emory University Molecular Libraries Screening Center, 2008)
